Structures can show the parent of a compound that is named as a salt.
Each compound was assayed on hN + hpA co-culture (H1 iNGN2 human neurons + human primary astrocytes) (assay: presynaptic density (SYNAPSIN1 puncta per MAP2 neurite area), Z-score vs DMSO controls; higher = more presynaptic puncta (synapse-promoting)). Settings: 3 µM; 72 h.
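Further: immunostained co-cultures imaged by high-content microscopy, Z-score per plate against mean and SD of 0.1% DMSO wells, compounds added on differentiation day 18, analysed day 21.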

| Compound | presynaptic density (Z-score) |
| --- | --- |
| Cc1ccc(S(=O)(=O)n2c(N)nc3ccccc32)cc1 [ML130 (Nodinitib-1)] | 0.396 |
| Nc1ncnc2c1c(-c1cccc(OCc3ccccc3)c1)cn2C1CC(CN2CCCC2)C1 (stereo not drawn) | -1.9 |
| Cc1[nH]c(/C=C2\C(=O)Nc3ccc(S(=O)(=O)N(C)c4cccc(Cl)c4)cc32)c(C)c1C(=O)N1CCN(C)CC1 | 0.365 |
| O=c1cc(-c2ccc(O)cc2)oc2cc(O)cc(O)c12 [Apigenin] | 0.0449 |
| Cc1cn([C@H]2C=C[C@@H](CO)O2)c(=O)[nH]c1=O [Stavudine (d4T)] | 0.723 |
| CC(=O)c1cc([N+](=O)[O-])c(Sc2ccc(F)cc2F)s1 | 0.25 |
| O=C(NCc1ccccc1)c1csc(Nc2ccncn2)n1 [Thiazovivin] | 0.74 |
| NS(=O)(=O)C#Cc1ccccc1 [2-Phenylethynesulfonamide] | 0.148 |
| CC[C@H](NC(=O)[C@H](C)NC)C(=O)N1C[C@@H](O)C[C@H]1Cc1c(-c2[nH]c3cc(F)ccc3c2C[C@@H]2C[C@H](O)CN2C(=O)[C@H](CC)NC(=O)[C@H](C)NC)[nH]c2cc(F)ccc12 [Birinapant] | 0.314 |
| O=C1NC(=O)/C(=C/c2cccc(C(F)(F)F)c2)S1 | -1.18 |
| Cc1ccc([C@@H]2O[C@H](CO)[C@@H](O)[C@H](O)[C@H]2O)cc1Cc1ccc(-c2ccc(F)cc2)s1 [Canagliflozin] | -0.473 |
| CCc1c(C(=O)NCCc2ccc(N3CCCCC3)cc2)[nH]c2ccc(Cl)cc12 | -0.684 |
| Nc1cccc2c1C(=O)N(C1CCC(=O)NC1=O)C2=O (stereo not drawn) [Pomalidomide] | 0.469 |
| O=c1ncn2nc(Sc3ccc(F)cc3F)ccc2c1-c1c(Cl)cccc1Cl | 0.626 |
| O=C(Nc1cccc(Nc2ncc(Br)c(NCCc3cnc[nH]3)n2)c1)N1CCCC1 | -0.439 |
| C[C@@H](NCCCc1cccc(C(F)(F)F)c1)c1cccc2ccccc12 [Cinacalcet HCl] | -1.05 |
| CC(=O)O[C@]1(C(C)=O)CC[C@H]2[C@@H]3C=C(Cl)C4=CC(=O)[C@@H]5C[C@@H]5[C@]4(C)[C@H]3CC[C@@]21C [Cyproterone acetate] | -0.989 |
| CCCCN1CCCCC1C(=O)Nc1c(C)cccc1C (stereo not drawn) [Bupivacaine HCl] | -0.239 |
| COc1ccnc2[nH]cc(C(=O)C(=O)N3CCN(C(=O)c4ccccc4)C[C@H]3C)c12 | 0.386 |

| Compound | presynaptic density (Z-score) |
| --- | --- |
| CCCS(=O)(=O)Nc1ccc(F)c(C(=O)c2c[nH]c3ncc(-c4ccc(Cl)cc4)cc23)c1F | -0.231 |
| O=C(NNc1ccccc1)c1ccncc1 | -0.884 |
| CN(c1ncccc1CNc1nc(Nc2ccc3c(c2)CC(=O)N3)ncc1C(F)(F)F)S(C)(=O)=O | -0.85 |
| COc1cc2c(cc1O)CC[C@@H]1[C@@H]2CC[C@]2(C)[C@@H](O)CC[C@@H]12 [2-Methoxyestradiol (2-MeOE2)] | -0.808 |
| N#CC1(c2ccc(NC(=O)c3cccnc3NCc3ccncc3)cc2)CCCC1 [Apatinib] | -1.31 |
| N#Cc1ccc(C(c2ccc(C#N)cc2)n2cncn2)cc1 | 0.0621 |
| CN[C@H]1CC[C@@H](c2ccc(Cl)c(Cl)c2)c2ccccc21 | 1.13 |
| Cc1[nH]c2ccccc2c1CCNCc1ccc(/C=C/C(=O)NO)cc1 [Panobinostat (LBH589)] | 4.81 |
| OCCn1cc(-c2cnc3nnn(Cc4ccc5ncccc5c4)c3n2)cn1 | -0.173 |
| O=C1C(=O)N(Cc2ccc(Cl)c(Cl)c2)c2ccccc21 [1-[(3 4-Dichlorophenyl)methyl]-1H-indole-2 3-dione] | -0.359 |
| Cc1nnc(C(C)C)n1C1C[C@H]2CC[C@@H](C1)N2CC[C@H](NC(=O)C1CCC(F)(F)CC1)c1ccccc1 (stereo in doubt) [Maraviroc] | -1.28 |
| C[C@H](NCc1ccc(OCc2cccc(F)c2)cc1)C(N)=O [Safinamide Mesylate] | -0.055 |
| N#C[C@@H]1CCCN1C(=O)CNC12CC3CC(CC(O)(C3)C1)C2 [Vildagliptin (LAF-237)] | 0.854 |
| C[C@H]1COC2=C1C(=O)C(=O)c1c2ccc2c1CCCC2(C)C | 0.405 |
| CNC(=O)c1ccc(N2C(=S)N(c3ccc(C#N)c(C(F)(F)F)c3)C(=O)C2(C)C)cc1F [Enzalutamide (MDV3100)] | 0.664 |
| CCC(CC)CC1(C(=O)Nc2ccccc2SC(=O)C(C)C)CCCCC1 [Dalcetrapib (JTT-705] | -0.463 |
| Cc1c(C(=O)Nc2ccc(N3C[C@@H](C)O[C@@H](C)C3)nc2)cccc1-c1ccc(OC(F)(F)F)cc1 [LDE225 (NVP-LDE225,Erismodegib)] | 0.612 |
| COc1ccc2cc([C@H](C)C(=O)O)ccc2c1 [Naproxen] | -1.04 |
| CCCCCCCCc1ccc(CCC(N)(CO)CO)cc1 [Fingolimod (FTY720) HCl] | 0.342 |
